This passage reports outcome and AC50 results from PubChem BioAssay (EPA / NIEHS).

Experiment [1] deals with rat Peripheral-type Benzodiazepine Receptor (PBR), Tspo (gene 24230) (UniProt P16257). Description: NVS_MP_rPBR: NovaScreen (NVS) Membrane Protein Assay for rat Peripheral-type Benzodiazepine Receptor (PBR) (AID 2283335). The method in brief: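 Single-concentration duplicate screening at 25 uM preceded concentration-series retesting of actives. Binding of a specific radioligand to rat kidney membrane PBR was read by filtration radiodetection after 1 h, with plate-wise positive and negative controls.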
Sequence of rat Peripheral-type Benzodiazepine Receptor (PBR), Tspo (gene 24230) (P16257 whole entry, looked up): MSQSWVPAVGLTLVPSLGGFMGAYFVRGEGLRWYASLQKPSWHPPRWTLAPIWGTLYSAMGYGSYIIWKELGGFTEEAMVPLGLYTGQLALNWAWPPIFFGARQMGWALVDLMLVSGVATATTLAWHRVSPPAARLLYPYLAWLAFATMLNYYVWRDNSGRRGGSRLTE

Experiment [2] deals with chimpanzee Androgen Receptor (AR), AR (gene 747460) (UniProt O97775). The experiment is described as follows: NVS_NR_cAR: NovaScreen (NVS) Nuclear Receptor Binding Assay for chimpanzee Androgen Receptor (AR) (AID 2283346). The method in brief: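 Radioligand binding to chimpanzee AR expressed in Sf9/Sf21 cells, cell-free, measured 72 h after dosing by lysate-based scintillation counting. Loss of signal vs DMSO; initial duplicate screen at 25 uM, actives retested in concentration series.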
Sequence of chimpanzee Androgen Receptor (AR), AR (gene 747460) (O97775 whole entry, looked up): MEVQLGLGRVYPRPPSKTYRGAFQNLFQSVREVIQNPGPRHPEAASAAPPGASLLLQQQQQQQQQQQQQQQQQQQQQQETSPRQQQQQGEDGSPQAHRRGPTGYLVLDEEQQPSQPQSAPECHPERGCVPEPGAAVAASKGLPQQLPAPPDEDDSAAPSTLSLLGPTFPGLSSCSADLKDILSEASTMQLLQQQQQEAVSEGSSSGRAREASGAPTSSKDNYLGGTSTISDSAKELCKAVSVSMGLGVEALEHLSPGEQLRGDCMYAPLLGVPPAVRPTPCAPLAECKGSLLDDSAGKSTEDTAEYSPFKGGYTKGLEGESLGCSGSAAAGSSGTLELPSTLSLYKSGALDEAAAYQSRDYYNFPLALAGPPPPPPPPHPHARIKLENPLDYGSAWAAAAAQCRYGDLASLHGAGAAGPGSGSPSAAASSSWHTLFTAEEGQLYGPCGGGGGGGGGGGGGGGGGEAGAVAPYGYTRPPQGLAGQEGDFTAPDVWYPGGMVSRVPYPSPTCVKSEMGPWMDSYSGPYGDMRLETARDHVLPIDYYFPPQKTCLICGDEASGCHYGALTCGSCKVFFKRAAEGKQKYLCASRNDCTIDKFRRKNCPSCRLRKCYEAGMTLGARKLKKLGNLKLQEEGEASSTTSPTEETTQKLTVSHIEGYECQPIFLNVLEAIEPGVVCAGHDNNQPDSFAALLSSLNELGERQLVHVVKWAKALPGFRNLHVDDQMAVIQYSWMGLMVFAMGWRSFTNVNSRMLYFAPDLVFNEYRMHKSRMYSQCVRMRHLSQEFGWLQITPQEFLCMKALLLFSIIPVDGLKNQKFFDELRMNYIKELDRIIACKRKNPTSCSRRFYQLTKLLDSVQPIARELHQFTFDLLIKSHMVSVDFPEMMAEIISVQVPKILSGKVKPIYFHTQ

The target in experiment [3] is Estrogen receptor (Homo sapiens) (UniProt P03372). Description: OT_ER_ERaERa_1440: Odyssey Thera (OT) 24-hour HEK293T Protein-Complementation Assay for Estrogen Receptor-alpha/-alpha Homodimer (AID 2283349).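 Also: hits raise fluorescence above DMSO for agonists and antagonists alike.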 Put shortly: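 Cells (HEK293T) carrying the fragment-tagged ERα LBD (aa 310-547) pair are treated with chemical for 24 hours. Nuclear and/or cytoplasmic fluorescence is then quantified on a laser scanning cytometer. Activity is scored as signal gain against DMSO.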
Sequence of Estrogen receptor (Homo sapiens) (P03372 whole entry, looked up, the tested form may be a part): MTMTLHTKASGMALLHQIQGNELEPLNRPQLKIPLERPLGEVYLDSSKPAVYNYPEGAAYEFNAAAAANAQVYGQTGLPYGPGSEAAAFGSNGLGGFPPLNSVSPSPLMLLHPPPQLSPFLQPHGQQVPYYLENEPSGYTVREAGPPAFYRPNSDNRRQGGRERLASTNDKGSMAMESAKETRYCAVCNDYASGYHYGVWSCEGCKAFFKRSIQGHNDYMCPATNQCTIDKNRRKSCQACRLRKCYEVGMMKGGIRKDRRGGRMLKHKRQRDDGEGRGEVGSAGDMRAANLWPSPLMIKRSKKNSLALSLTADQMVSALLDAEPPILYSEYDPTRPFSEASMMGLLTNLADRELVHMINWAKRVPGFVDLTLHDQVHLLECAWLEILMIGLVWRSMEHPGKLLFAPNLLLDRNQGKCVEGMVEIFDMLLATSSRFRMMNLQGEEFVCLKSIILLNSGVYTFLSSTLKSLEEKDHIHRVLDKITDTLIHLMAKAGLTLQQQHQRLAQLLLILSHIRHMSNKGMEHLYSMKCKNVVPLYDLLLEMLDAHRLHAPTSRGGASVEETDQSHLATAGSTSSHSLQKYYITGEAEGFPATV

Experiment [4] shares this target. The experiment is described as follows: OT_ER_ERaERa_0480: Odyssey Thera (OT) 8-hour HEK293T Protein-Complementation Assay for Estrogen Receptor-alpha/-alpha Homodimer (AID 2283351).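 Also: rise in fluorescence from reassembled reporter fragments on ERα LBD homodimer in nucleus or whole cell.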 Put shortly:
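Read-out: fluorescence intensity rise relative to DMSO, nuclear for agonists, nuclear plus cytoplasmic for antagonists. Construct is the ERα LBD (aa 310-547) homodimer fragment-complementation pair, stably expressed in HEK293T; exposure 8 h.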

Experiment [5] addresses Androgen Receptor/SRC-1 Co-activator, AR (gene 367) (UniProt P10275). Description: OT_AR_ARSRC1_0960: Odyssey Thera (OT) 16-hour HEK293T Protein-Complementation Assay for Androgen Receptor/SRC-1 Co-activator (AID 2283353).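 Also: actives raise the signal above DMSO so potency reflects increased AR and SRC-1 complex.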 Put shortly: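 Readout: 488 nm nuclear-to-cytoplasmic fluorescence ratio from imaging of at least 400 cells per image, 16 h post-dose. Reporter is Venus YFP complementation between AR and SRC-1 fusions, stably expressed in HEK293T; activity scored upward relative to DMSO.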

The target is the same in experiment [6]. Description: OT_AR_ARSRC1_0480: Odyssey Thera (OT) 8-hour HEK293T Protein-Complementation Assay for Androgen Receptor/SRC-1 Co-activator (AID 2283354).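 Also: hits raise the complementation signal above DMSO so AC50 marks enhancers.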 The method in brief:
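Split-Venus PCA, stable HEK293T, AR/SRC-1 fusions; 8 h exposure. Readout: 488nm N/C fluorescence ratio, ≥400 cells/image; fitted upward vs DMSO baseline.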

For experiment [7], the target named is T1, Estrogen receptor (Homo sapiens) + Estrogen receptor beta (Homo sapiens) (UniProt P03372+Q92731). The experiment is described as follows: OT_ER_ERaERb_1440: Odyssey Thera (OT) 24-hour HEK293T Protein-Complementation Assay for Estrogen Receptor-alpha/-beta Homodimer (AID 2283356).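 Also: heteromer of ER alpha and ER beta binding domains; hits raise reporter fluorescence and both agonists and antagonists give an increase.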 Put shortly:
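24 h exposure; HEK293T PCA cells with ERα/ERβ LBD fragments; signal rise in nuclear or whole-cell fluorescence over vehicle.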

Experiment [8] deals with Estrogen receptor (Homo sapiens) (UniProt P03372). Description: NVS_NR_hER: NovaScreen (NVS) Nuclear Receptor Binding Assay for human Estrogen Receptor (ER) (AID 2283348). The method in brief: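 MCF7-derived receptor extract, radiolabelled ligand, competitive displacement. Read: scintillation counts at 18 h. DMSO = negative control/baseline. Primary 25 uM duplicate; follow-up concentration–response.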

For experiment [9], the target named is human Constitutive Androstane Receptor (CAR), NR1I3 (gene 9970) (UniProt Q14994). The experiment is described as follows: NVS_NR_hCAR_Antagonist: NovaScreen (NVS) Nuclear Receptor Binding Assay for human Constitutive Androstane Receptor Antagonism (CAR) (AID 2283344). The method in brief:
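Single 25 uM duplicate primary screen, with concentration-series follow-up on actives. Cell-free binding format run in antagonist mode, TR-FRET signal taken 1 h post-dose; activity is signal loss relative to DMSO.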

Experiment [10] deals with guinea pig Histamine Receptor (H2), gene 100729734. Description: NVS_GPCR_gH2: NovaScreen (NVS) G Protein-Coupled Receptor Assay for guinea pig Histamine Receptor (H2) (AID 2283342). Put shortly: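 Guinea pig striatal membrane preparation with specific radioligand; bound counts measured by filtration and scintillation 1 h post-dosing, DMSO as baseline. Chemicals passing a 25 uM duplicate screen were titrated to a 50 uM maximum.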

The next experiment relates to NCBI gene 100848466. The experiment is described as follows: NVS_NR_bPR: NovaScreen (NVS) Nuclear Receptor Binding Assay for bovine Progextron Receptor (PR) (AID 2283343).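 As to AC50: actives lower bound radioligand signal below DMSO meaning displacement of the label.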 Put shortly: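 Scintillation counts of bound radioligand were read 18 hours after chemical addition to membranes extracted from bovine uterus. Displacement was scored as loss of signal relative to DMSO controls. Screening began at 25 uM in duplicate.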

For experiment [11], the target named is bovine Estrogen Receptor (ER), ESR1 (gene 407238) (UniProt P49884). The experiment is described as follows: NVS_NR_bER: NovaScreen (NVS) Nuclear Receptor Binding Assay for bovine Estrogen Receptor (ER) (AID 2283345).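 Also: actives lower the bound radioligand count which means they displace the ER ligand.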 Put shortly:
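Displacement of a radioligand from estrogen receptor in bovine uterine membrane preparations; scintillation signal taken at 18 hours, DMSO as baseline. Single-concentration duplicates (25 uM) preceded concentration-response follow-up of actives.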

Experiment [12] has as its target T1, Estrogen receptor (Homo sapiens) + Estrogen receptor beta (Homo sapiens). The experiment is described as follows: OT_ER_ERaERb_0480: Odyssey Thera (OT) 8-hour HEK293T Protein-Complementation Assay for Estrogen Receptor-alpha/-beta Heterodimer (AID 2283352). The method in brief:
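Human HEK293T cells were treated for 8 hours and receptor heterodimerisation was detected through reconstitution of a fluorescent reporter split between ER-alpha and ER-beta ligand-binding domains. Activity was analysed as gain of signal against DMSO.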

Experiment [13] can be described thus: NVS_IC_rCaBTZCHL: NovaScreen (NVS) Ion Channel Assay for Calcium Channel, Type L, Benzothiazepine Site (CaBTZCHL) (AID 2283337). Put shortly: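 Rat cortical membrane preparation, cell-free. Radioligand displaced by test chemical; 1.5 h incubation; filtration, scintillation count. DMSO = negative control/baseline. Primary: duplicate, 25 uM; secondary: concentration series.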

The target in experiment [14] is rat Gamma-Aminobutyric Acid Type A Receptor BDZ, alpha 6 site (GABARa6), Gabra6 (gene 29708) (UniProt P30191). The experiment is described as follows: NVS_LGIC_rGABARa6: NovaScreen (NVS) Ligand-Gated Ion Channel Assay for rat Gamma-Aminobutyric Acid Type A Receptor BDZ, alpha 6 site (GABARa6) (AID 2283339). The method in brief: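 Actives from a 25 uM duplicate screen were retested in concentration series (max 50 uM). Specific radioligand displacement from rat cerebellar membranes was counted by filter-based scintillation at 1 h; DMSO served as baseline.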
Sequence of rat Gamma-Aminobutyric Acid Type A Receptor BDZ, alpha 6 site (GABARa6), Gabra6 (gene 29708) (P30191 whole entry, looked up): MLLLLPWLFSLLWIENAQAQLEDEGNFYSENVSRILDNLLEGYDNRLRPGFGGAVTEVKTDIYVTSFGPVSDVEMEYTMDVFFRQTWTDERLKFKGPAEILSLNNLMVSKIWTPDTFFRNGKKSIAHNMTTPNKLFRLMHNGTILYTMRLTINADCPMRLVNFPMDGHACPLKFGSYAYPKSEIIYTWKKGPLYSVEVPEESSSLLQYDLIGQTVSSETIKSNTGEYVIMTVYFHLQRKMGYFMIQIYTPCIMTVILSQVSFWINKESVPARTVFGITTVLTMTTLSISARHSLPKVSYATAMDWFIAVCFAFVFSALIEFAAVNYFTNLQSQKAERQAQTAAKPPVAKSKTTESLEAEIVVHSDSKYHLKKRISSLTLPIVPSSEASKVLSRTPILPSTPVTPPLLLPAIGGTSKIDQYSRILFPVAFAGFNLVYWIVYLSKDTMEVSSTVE

Experiment [15] concerns the target rat Glutamate, MK-801 Agonist Site (GluNMDA_MK801), Grin1 (gene 24408) (UniProt P35439). Description: NVS_LGIC_rGluNMDA_MK801_Agonist: NovaScreen (NVS) Ligand-Gated Ion Channel Assay for rat Glutamate, MK-801 Agonist Site (GluNMDA_MK801) (AID 2283340). The method in brief: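 Rat forebrain membrane preparation; MK-801-site radioligand binding read by filtration and scintillation after 1.5 h. Single-point 25 uM duplicate screen, followed by singleton concentration series to 50 uM max; DMSO baseline.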

Experiment [16] has as its target Bile acid receptor (Homo sapiens) (UniProt Q96RI1). Description: NVS_NR_hFXR_Antagonist: NovaScreen (NVS) Nuclear Receptor Binding Assay for human Farnesoid X Receptor Antagonism (FXR) (AID 2283350). Put shortly: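 Antagonist-format time-resolved FRET binding assay with extracted human receptor protein, read 1 hour after compound addition. Compounds first screened at 25 uM in duplicate, then actives tested in concentration series, with loss of signal relative to DMSO.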

Inconclusive results are not listed. Active and inactive are the calls of the source. The calls were made as follows: active = hit-call score of the fitted dose curve at least 0.9, where 1 is the maximum; inconclusive = response in the unintended direction; inactive = score below 0.9.

Sequence of bovine Estrogen Receptor (ER), ESR1 (gene 407238) (P49884 whole entry, looked up): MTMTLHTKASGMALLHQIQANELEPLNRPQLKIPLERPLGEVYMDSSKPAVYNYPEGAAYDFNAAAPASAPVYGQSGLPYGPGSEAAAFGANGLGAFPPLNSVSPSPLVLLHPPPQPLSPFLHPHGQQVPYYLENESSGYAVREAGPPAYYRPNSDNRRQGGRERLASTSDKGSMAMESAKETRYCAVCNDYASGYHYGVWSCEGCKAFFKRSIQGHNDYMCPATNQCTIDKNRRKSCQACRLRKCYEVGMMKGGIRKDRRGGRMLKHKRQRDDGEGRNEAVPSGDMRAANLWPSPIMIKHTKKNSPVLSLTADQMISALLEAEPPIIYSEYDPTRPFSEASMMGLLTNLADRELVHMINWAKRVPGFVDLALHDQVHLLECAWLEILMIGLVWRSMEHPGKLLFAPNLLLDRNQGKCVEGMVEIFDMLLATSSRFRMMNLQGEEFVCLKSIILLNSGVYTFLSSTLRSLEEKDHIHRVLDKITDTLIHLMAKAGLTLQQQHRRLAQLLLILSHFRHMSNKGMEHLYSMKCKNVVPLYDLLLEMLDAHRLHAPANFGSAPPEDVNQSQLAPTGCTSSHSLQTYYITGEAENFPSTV
Sequence of Androgen Receptor/SRC-1 Co-activator, AR (gene 367) (P10275 whole entry, looked up, the tested form may be a part): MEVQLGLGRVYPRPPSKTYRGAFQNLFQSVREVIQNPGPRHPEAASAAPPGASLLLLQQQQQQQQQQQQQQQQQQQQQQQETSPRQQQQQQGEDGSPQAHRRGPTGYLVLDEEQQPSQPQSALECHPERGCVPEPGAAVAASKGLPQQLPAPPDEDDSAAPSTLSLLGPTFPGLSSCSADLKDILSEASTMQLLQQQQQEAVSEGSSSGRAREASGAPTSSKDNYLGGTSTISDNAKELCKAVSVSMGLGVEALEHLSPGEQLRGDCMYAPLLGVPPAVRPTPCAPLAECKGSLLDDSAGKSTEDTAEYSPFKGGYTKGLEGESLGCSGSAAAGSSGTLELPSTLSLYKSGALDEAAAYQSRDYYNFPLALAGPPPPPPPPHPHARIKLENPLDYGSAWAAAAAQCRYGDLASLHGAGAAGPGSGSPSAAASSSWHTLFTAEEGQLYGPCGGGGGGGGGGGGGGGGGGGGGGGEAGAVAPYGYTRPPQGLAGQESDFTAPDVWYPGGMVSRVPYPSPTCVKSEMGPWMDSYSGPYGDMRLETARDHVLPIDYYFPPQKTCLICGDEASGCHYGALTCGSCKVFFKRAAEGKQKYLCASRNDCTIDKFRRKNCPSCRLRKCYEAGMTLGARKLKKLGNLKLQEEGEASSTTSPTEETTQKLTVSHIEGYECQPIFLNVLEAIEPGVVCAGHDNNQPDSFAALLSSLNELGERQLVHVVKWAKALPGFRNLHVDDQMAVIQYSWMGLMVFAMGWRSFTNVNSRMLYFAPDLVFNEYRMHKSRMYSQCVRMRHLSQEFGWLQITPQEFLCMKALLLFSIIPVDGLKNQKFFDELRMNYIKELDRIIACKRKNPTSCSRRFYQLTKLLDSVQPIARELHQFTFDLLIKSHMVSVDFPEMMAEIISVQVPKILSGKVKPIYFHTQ
T1 sequence (P03372 whole entry, looked up, the tested form may be a part): as the sequence (P03372 whole entry, looked up, the tested form may be a part) above
T1 sequence (Q92731 whole entry, looked up, the tested form may be a part): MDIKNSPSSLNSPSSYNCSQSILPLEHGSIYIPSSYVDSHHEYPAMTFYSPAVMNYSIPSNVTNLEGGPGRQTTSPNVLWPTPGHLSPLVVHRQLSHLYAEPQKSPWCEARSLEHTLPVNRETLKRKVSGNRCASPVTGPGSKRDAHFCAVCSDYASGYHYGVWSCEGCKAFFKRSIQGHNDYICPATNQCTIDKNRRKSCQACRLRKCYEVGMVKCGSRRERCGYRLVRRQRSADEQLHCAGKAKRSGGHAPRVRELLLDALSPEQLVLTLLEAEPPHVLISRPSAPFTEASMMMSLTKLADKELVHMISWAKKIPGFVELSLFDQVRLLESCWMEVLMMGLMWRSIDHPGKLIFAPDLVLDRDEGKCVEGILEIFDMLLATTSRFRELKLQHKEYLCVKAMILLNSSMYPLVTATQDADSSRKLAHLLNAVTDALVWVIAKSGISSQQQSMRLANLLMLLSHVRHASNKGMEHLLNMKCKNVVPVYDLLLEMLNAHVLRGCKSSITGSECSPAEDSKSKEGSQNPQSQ
Sequence of human Constitutive Androstane Receptor (CAR), NR1I3 (gene 9970) (Q14994 whole entry, looked up): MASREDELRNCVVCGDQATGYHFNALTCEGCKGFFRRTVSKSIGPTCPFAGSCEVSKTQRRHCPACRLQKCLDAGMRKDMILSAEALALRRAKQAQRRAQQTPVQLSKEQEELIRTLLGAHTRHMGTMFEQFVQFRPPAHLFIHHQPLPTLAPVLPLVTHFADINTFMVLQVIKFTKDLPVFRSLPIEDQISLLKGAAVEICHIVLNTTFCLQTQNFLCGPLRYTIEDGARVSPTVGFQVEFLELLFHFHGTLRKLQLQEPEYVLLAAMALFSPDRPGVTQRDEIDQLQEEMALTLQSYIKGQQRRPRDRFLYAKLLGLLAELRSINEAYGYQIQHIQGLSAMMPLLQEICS

As for `COC(=O)N(C(=O)N1CO[C@@]2(C(=O)OC)Cc3cc(Cl)ccc3C2=N1)c1ccc(OC(F)(F)F)cc1`, the molecule was called inactive in experiment [1], in experiment [2], in experiment [3], in experiment [4], in [5] and in [6]. In addition, the result in experiment [7] was inactive.
The AC50 is the concentration at which the activity in the assay is half-maximal. Regarding `Cc1c(COC(=O)[C@@H]2[C@H](/C=C(\Cl)C(F)(F)F)C2(C)C)cccc1-c1ccccc1`, the outcome in [1], in [8], in experiment [3] and in [4] was inactive. The AC50 in [7] is 72.3 µM (active).
Consider `COP(=S)(OC)SCn1nnc2ccccc2c1=O`, for which the results for the AC50 in experiment [1] and in experiment [2] were 13.6 µM (active) and 16.1 µM (active), respectively. Besides, the molecule was called inactive in experiment [9], in experiment [3], in [4], in experiment [5], in [6] and in experiment [7].
For `CC(C)(C)C(=O)C(Oc1ccc(Cl)cc1)n1cncn1` (stereo not given), the AC50 was 2.37 µM (active) in experiment [1], 19.6 µM (active) in experiment [2] and 58.6 µM (active) in experiment [7]. Moreover, the molecule was called inactive (in [10]; with NCBI gene 100848466; in [9]; in experiment [11]; in experiment [8]; in experiment [3]). The call in experiment [4] and in experiment [12] was inactive.
On to `Cn1c(-c2ccccc2)cc(-c2ccccc2)[n+]1C`, for which the AC50 in experiment [13] is 33.3 µM (active). Moreover, the outcome in [10], in [3], in [4] and in experiment [12] was inactive.
As to `CSC(=O)c1c(C(F)F)nc(C(F)(F)F)c(C(=O)SC)c1CC(C)C`, the outcome in experiment [10] and in experiment [4] was inactive. Moreover, the AC50 in experiment [3] is 47.1 µM (active); in [7], 31 µM (active).
For `CCCCC(O)(Cn1cncn1)c1ccc(Cl)cc1Cl` (stereo not given), the outcome in [13], in [15], in [11], in [3], in [16] and in experiment [4] was inactive. Further, the outcome in [12] and in experiment [7] was inactive. For the same molecule, the AC50 in experiment [14] was 1.89 µM (active); in the experiment with NCBI gene 100848466, 7.24 µM (active); in experiment [2] it was 25 µM (active); in experiment [5] it was 72.5 µM (active); in experiment [6] it was 75.8 µM (active).
Regarding `COC(=O)c1c(C(F)F)nc(C(F)(F)F)c(C2=NCCS2)c1CC(C)C`, the AC50 in [1] was 0.484 µM (active); in experiment [12] it was 17.2 µM (active). Further, the molecule was classed as inactive (in the experiment on NCBI gene 100848466; in [9]; in [3]; in [4]; in experiment [5]; in experiment [6]). Also, in experiment [7], the result was inactive.
For `COCC(=O)N(c1c(C)cccc1C)C(C)C(=O)OC` (stereo not given), the AC50 in [1] was 25 µM (active). In addition, the result (in the experiment on NCBI gene 100848466; in experiment [9]; in experiment [3]; in experiment [12]; in experiment [7]) was inactive.
For `O=C(Nc1ccccc1-c1ccc(Cl)cc1)c1cccnc1Cl`, the molecule was called inactive in [1], in experiment [3], in experiment [4] and in experiment [7].
On to `CC(C)Oc1cccc(NC(=O)c2ccccc2C(F)(F)F)c1`, for which, in [1], the AC50 was 0.28 µM (active). Further, the molecule was called inactive in experiment [9], in [11], in [3] and in [7].
As to `CC1(C)C(C(=O)OC(C#N)c2cccc(Oc3ccccc3)c2)C1(C)C` (stereo not given), the result in [1], in experiment [3], in [4] and in experiment [7] was inactive.
On to `Cc1nc(N(C)C)nc(OC(=O)N(C)C)c1C`, for which, in experiment [1], the AC50 is 19 µM (active). The call in experiment [3], in [4] and in experiment [7] was inactive.
